Among the data in PubChem BioAssay (EPA / NIEHS) are AC50 and outcome values, retold here.

“And” between values parts separate entries of the source, which are not always exact repeats. Identical values can stand only once. The source made the active and inactive calls. How the source made its calls, unless noted: active means hit-call score of the fitted dose curve at least 0.9, where 1 is the maximum; inactive means score below 0.9.

The first assay concerns DIO2 (gene 1734). Put plainly: CCTE_GLTED_hDIO2: CCTE's human Deiodinase 2 (DIO2) Inhibition Assay, Great Lakes Toxicology and Ecology Division (GLTED) Lab (AID 2284050; active means hit-call score of the fitted dose curve at least 0.9, where 1 is the maximum). The method, boiled down:
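Cell-free human DIO2 enzyme was incubated with test chemical for 3 h; iodide liberated from substrate was then quantified by the Sandell-Kolthoff reaction (absorbance), run in triplicate. Loss of signal versus DMSO baseline indicated inhibition.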
On to `CCCCCCCCCCCCCCCCOS(=O)(=O)O`, for which the AC50 (usually the midpoint of the concentration-response curve, whichever way the signal moves) was 28.9 µM (active).
On to `COc1cc(C(C)C)c2c(c1)S(=O)(=O)N(COc1cc(=O)n3cccc(OCCN4CCCCC4)c3n1)C2=O`, for which the AC50 is 11.7 µM (active).
In the case of `C=CCc1cc(S(=O)(=O)c2ccc(O)c(CC=C)c2)ccc1O`, the AC50 was 120 µM (active).

Tested on in a further assay: not listed separately
Put plainly: CCTE_Shafer_MEA_dev_spike_duration_mean: CCTE's Neural Network Formation Assay for Mean Spike Duration, Shafer Lab (AID 2284051).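 Further: mean network spike duration pooled as area under curve over DIV 5 to 12 recordings.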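 On AC50: potency for a decrease in mean network spike duration versus DMSO.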 Put shortly: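 Primary rat cortical neurons on 16-electrode MEA wells (PEI-coated, laminin in plating drop), exposed from plating through DIV 12 with compound renewed at DIV 5 and 9. Mean network-spike duration recorded DIV 5, 7, 9, 12; trapezoidal AUC across days, DMSO baseline.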
`OC(Cn1cncn1)(Cn1cncn1)c1ccc(F)cc1F`: the result was inactive.
Consider `FC(F)(F)C(F)(F)C(F)(F)C(F)(F)C(F)(F)C(F)(F)I`, for which the outcome was inactive.
On the same count and under the same terms, in the case of `CCCC(CCC)C(=O)O` it was “inactive”; in that of `CCOc1ccc2[nH]cc(C(=O)NCc3ccccc3)c(=O)c2n1`, “inactive”; in that of `NNC(=O)c1ccncc1`, “inactive”.
The same measure, in the same setting: the result for `Cn1cc[nH]c1=S` reads “inactive”; that for `OC(O)(C(F)C(O)(O)C(F)(F)F)C(F)(F)F`, “inactive”.
On to `CC[C@H](C)C(=O)O[C@H]1C[C@H](O)C=C2C=C[C@H](C)[C@H](CC[C@@H](O)C[C@@H](O)CC(=O)O)[C@H]21`, for which the AC50 was 37 nM (active).
On to `C[C@]12C=CC(=O)C=C1CC[C@H]1[C@@H]3C[C@@H](O)[C@](O)(C(=O)CO)[C@@]3(C)C[C@H](O)[C@@]12F`, for which the compound was called inactive.
As for `OCCC(F)(F)C(F)(F)C(F)(F)C(F)(F)F`, the compound was classed as inactive.
Consider `c1ccc2cc3ccccc3cc2c1`, for which the call was inactive.
On to `FC(F)(F)COC(OCC(F)(F)F)OCC(F)(F)F`, for which the compound was classed as inactive.
In the case of `COc1cc2c(c(OC)c1OC)-c1ccc(OC)c(=O)cc1[C@@H](NC(C)=O)CC2`, the AC50 was 24.8 nM (active).
`O=C(Cl)C(F)(F)C(F)(F)C(F)(F)C(=O)Cl`: the compound was called inactive.
`CCN(CC)C(=S)SSC(=S)N(CC)CC`: the half-maximal activity concentration (AC50) is 106 nM (active) and 47.6 nM (active).
Consider `c1ccc2c(c1)-c1cccc3c1c-2cc1ccccc13`, for which the AC50 is 4480 nM (active).
Consider `NCC(F)(F)C(F)(F)C(F)(F)C(F)(F)F`, for which the result was inactive.
Consider `NC(=O)N1c2ccccc2C=Cc2ccccc21`, for which the outcome was inactive.
For `Nc1ccn([C@@H]2O[C@H](CO)[C@@H](O)[C@@H]2O)c(=O)n1`, the concentration at half-maximal activity (AC50) was 145 nM (active) and 889 nM (active).

Tested on in another assay: not listed separately
Put plainly: CCTE_Shafer_MEA_dev_network_spike_duration_std: CCTE's Neural Network Formation Assay for Standard Deviation of Network Spike Duration, Shafer Lab (AID 2284052).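 Further: area under curve of spike duration SD across recording days 5 to 12; hits are decreases in network spike duration SD versus DMSO vehicle.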 The method, boiled down: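 Primary rat cortical neurons on PEI-coated 16-electrode MEA wells, exposed from plating day 0 through day 12 with compound renewed at DIV 5 and 9. Network spike duration SD recorded on days 5, 7, 9, 12, collapsed as trapezoidal AUC; loss-of-signal fit versus DMSO.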
In the case of `OC(Cn1cncn1)(Cn1cncn1)c1ccc(F)cc1F`, the result was inactive.
Consider `FC(F)(F)C(F)(F)C(F)(F)C(F)(F)C(F)(F)C(F)(F)I`, for which the call was inactive.
Still for that read-out and setting: the result for `CCCC(CCC)C(=O)O` reads “inactive”; that for `CCOc1ccc2[nH]cc(C(=O)NCc3ccccc3)c(=O)c2n1`, “inactive”.
Turning to `NNC(=O)c1ccncc1`, the compound was classed as inactive.
For the compound `Cn1cc[nH]c1=S`, the compound was classed as inactive.
Consider `OC(O)(C(F)C(O)(O)C(F)(F)F)C(F)(F)F`, for which the compound was called inactive.
For `CC[C@H](C)C(=O)O[C@H]1C[C@H](O)C=C2C=C[C@H](C)[C@H](CC[C@@H](O)C[C@@H](O)CC(=O)O)[C@H]21`, the outcome was inactive.
As for `C[C@]12C=CC(=O)C=C1CC[C@H]1[C@@H]3C[C@@H](O)[C@](O)(C(=O)CO)[C@@]3(C)C[C@H](O)[C@@]12F`, the outcome was inactive.
Consider `OCCC(F)(F)C(F)(F)C(F)(F)C(F)(F)F`, for which the call was inactive.
Take `c1ccc2cc3ccccc3cc2c1`: the call was inactive.
On to `FC(F)(F)COC(OCC(F)(F)F)OCC(F)(F)F`, for which the outcome was inactive.
For the compound `COc1cc2c(c(OC)c1OC)-c1ccc(OC)c(=O)cc1[C@@H](NC(C)=O)CC2`, the AC50 is 3.22 nM (active).
Take `O=C(Cl)C(F)(F)C(F)(F)C(F)(F)C(=O)Cl`: the result was inactive.
As for `CCN(CC)C(=S)SSC(=S)N(CC)CC`, the AC50 is 100 nM (active) and 40.6 nM (active).
Consider `c1ccc2c(c1)-c1cccc3c1c-2cc1ccccc13`, for which the compound was classed as inactive.
In the case of `NCC(F)(F)C(F)(F)C(F)(F)C(F)(F)F`, the compound was called inactive.
The same measure, in the same setting: the result for `NC(=O)N1c2ccccc2C=Cc2ccccc21` reads “inactive”.
Take `Nc1ccn([C@@H]2O[C@H](CO)[C@@H](O)[C@@H]2O)c(=O)n1`: the AC50 is 65.6 nM (active) and 636 nM (active).
